About 11,000 (3.1%) of roughly 360,000 compounds were called active. The full list was thinned out, with actives kept by preference. Values without a mark were called inactive. Cut-off read from the data, not from the text of the source: active = activity change below about -30%; inactive = the rest.
% is set by controls: 0 for no effect and ±100 for the full control effect.

The target in this experiment is D(1A) dopamine receptor (Homo sapiens) (UniProt P21728). The experiment is described as follows: Antagonist of Human D 1 Dopamine Receptor: qHTS. The conditions noted are these: HEK293 TREx D1 cells, calcium flux, dopamine EC80; at 10 µM; stronger effect = lower value. In short, it runs like this: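 Calcium flux readout: force-coupled, inducible Hek293 Trex D1 line, cells induced overnight at 30 C with tetracycline, dye-loaded 30–90 min at RT. Antagonism scored against EC80 dopamine challenge given 180 s after compound.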
Chain of D(1A) dopamine receptor (Homo sapiens) (P21728 whole entry, looked up): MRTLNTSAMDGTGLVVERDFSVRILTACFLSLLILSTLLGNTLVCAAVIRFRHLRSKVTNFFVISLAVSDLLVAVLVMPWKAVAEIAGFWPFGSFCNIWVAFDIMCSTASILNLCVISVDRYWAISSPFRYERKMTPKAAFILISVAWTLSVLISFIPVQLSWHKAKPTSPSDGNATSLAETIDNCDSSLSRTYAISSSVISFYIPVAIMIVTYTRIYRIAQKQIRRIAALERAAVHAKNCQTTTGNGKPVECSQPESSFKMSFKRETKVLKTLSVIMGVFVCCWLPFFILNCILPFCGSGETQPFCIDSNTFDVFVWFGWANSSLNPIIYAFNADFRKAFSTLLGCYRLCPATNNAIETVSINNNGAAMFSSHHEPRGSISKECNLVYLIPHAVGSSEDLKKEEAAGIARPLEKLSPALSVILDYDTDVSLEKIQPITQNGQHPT
On to `COc1ccc(OC)c(-c2csc(-c3c(N)c(C(=O)c4ccccc4)n4ccccc34)n2)c1`, for which the activity change, negative = inhibition was -9.07%.
`Cc1cccc(-n2c(SCC(N)=O)nc3c(oc4ccccc43)c2=O)c1`: the activity change, negative = inhibition was -16.4%.
Take `COc1ccccc1-c1cc2nc(C)c(CCC(=O)NC3CCCCC3)c(C)n2n1`: the activity change, negative = inhibition was 2.22%.
On to `Cc1ccc(Cl)cc1NC(=O)/C(C#N)=C\c1cn(Cc2ccc(F)cc2)c2ccccc12`, for which the activity change, negative = inhibition was -3.88%.
As for `Cc1ccc(C(=O)c2ccc(N3CCN(C)CC3)c([N+](=O)[O-])c2)cc1`, the figure is -41.9% (active); as for `CC(C)CCNC(=O)CCNS(=O)(=O)c1ccc(Cl)cc1`, -17.7%; as for `O=C(Nc1ccc(Br)cc1)c1ccc(Br)c(S(=O)(=O)NCc2ccccc2)c1`, -21.6%.
In the case of `O=C(Cc1ccc(Cl)cc1)NCC(c1cccs1)S(=O)(=O)c1ccc(Cl)cc1` (centres undefined) it was 4.53%.
With `CCOc1cccc(CNC(=O)c2ccc(N3CCCC3)c(NC(=O)Nc3ccccc3CC)c2)c1`, the activity change, negative = inhibition was 4.78%.
Take `COc1cccc(C(c2c(O)cc(C)n(Cc3ccco3)c2=O)N2CCN(c3ccccc3)CC2)c1` (centres undefined): the activity change, negative = inhibition was 4.67%.
In the case of `COc1ccccc1C1C(C(=O)N2CCCCC2)=C(C)Nc2nc3ccccc3n21` (centres undefined) it was 3.49%; in that of `Cc1ccc(NS(=O)(=O)c2ccc(-c3coc(C)n3)cc2)c(C)c1`, -39.4% (active); in that of `COc1cc(OC)c(N2CC(C(=O)Nc3cc(Cl)ccc3N3CCOCC3)CC2=O)cc1Cl` (centres undefined), -18.4%.
On to `O=C(NCCNc1ccccc1[N+](=O)[O-])c1ccccc1F`, for which the activity change, negative = inhibition was 18.2%.
On to `CC(=O)Cn1cnc2c(cnn2-c2ccccc2)c1=O`, for which the activity change, negative = inhibition was -39.3% (active).
In the case of `CN(Cc1ccccc1)CC(O)COc1ccc(CNCc2cc3ccccc3s2)cc1` (centres undefined), the activity change, negative = inhibition is -41.2% (active).
For `COc1cccc(C(=O)N(Cc2cccc(Cl)c2)Cc2ccco2)c1`, the activity change, negative = inhibition was -12.2%.
Regarding `Cc1ccc(S(=O)(=O)NC(N)=NCCC[C@@H](NC(=O)CNC(=O)c2ccccc2)C(=O)Nc2cc(C(F)(F)F)ccc2Cl)cc1`, the activity change, negative = inhibition was 4.94%.
As for `O=S1(=O)CCN2C(=N1)SC1=C2CCN(Cc2ccccc2)C1`, the activity change, negative = inhibition is 2.33%.
On to `O=C(COc1ccccc1)Nc1ccc(N2CCN(C(=O)c3cccs3)CC2)cc1`, for which the activity change, negative = inhibition is -10.9%.
In the case of `CSc1cccc(NC(=O)CN2C(=O)CCc3cc(S(=O)(=O)N4CCCCC4)ccc32)c1` it was -0.775%; in that of `Cc1ccccc1CSc1nc(-c2ccccc2)nc2c1Cc1c(CO)cnc(C)c1O2`, -5.66%; in that of `O=C(C1CCCO1)N1CCC(c2nc3ccccc3[nH]2)CC1` (centres undefined), -12.2%.
In the case of `Cc1cc(OCC(=O)Nc2ncn[nH]2)c(C)c(C)c1Br` it was 3.31%.
With `CCOC(=O)CCC(=O)OCC(=O)NC(C)C1CC2CCC1C2` (centres undefined), the activity change, negative = inhibition was -3.11%.
Consider `Cc1ccc2nc(COc3cccc(NC(=O)c4ccccc4Cl)c3)cc(=O)n2c1`, for which the activity change, negative = inhibition is -6.97%.
As for `CC(=O)c1c(C)n(-c2ccc(C)cc2)c2ccc(O)cc12`, the activity change, negative = inhibition is -50.8% (active).
Regarding `Cc1cc(NS(=O)(=O)c2ccc3oc(=O)c4ncn(C)c4c3c2)ccc1Br`, the activity change, negative = inhibition was -1.47%.
In the case of `C#CCOCCOCCOCCNc1nc(N2CCN(C(=O)[C@H](CCC(=O)O)n3cc(C(N)CO)nn3)CC2)nc(N2CCN(C(=O)[C@H](CCCCN)n3cc(C(N)CC(C)C)nn3)CC2)n1` (some centres undefined) it was -32.3% (active).
Consider `Cc1cc(C)cc(NC(=O)c2cnc3sc(N4CCCC4)nn3c2=O)c1`, for which the activity change, negative = inhibition was -28.3%.
As to `COc1ccc(C(CCN(Cc2ccc(OC)c(OC)c2)C(=O)CCl)c2ccccc2)cc1` (centres undefined), the activity change, negative = inhibition is 0.248%.
In the case of `COc1ccc(NC(=O)c2cnc(Nc3ccc(C)c(Cl)c3)c3ccccc23)cc1OC` it was 0.261%; in that of `C[C@H](NC(=O)C1CC(=O)N(c2ccc3c(c2)OCCO3)C1)C(=O)N1CCC(C(=O)O)CC1` (some centres undefined), 9.3%; in that of `COc1ccccc1CN1CCC(CNC(=O)c2cnn(-c3cccc(Cl)c3)c2C2CCN(C(=O)OC(C)(C)C)CC2)CC1`, 3.93%.
As to `O=C(CSc1ncc(-c2ccccc2)[nH]1)Nc1ccc(F)cc1F`, the activity change, negative = inhibition was -8.22%.
For `CCc1ccc(CNC(=O)c2ccc(CS(=O)c3ccc(Br)cc3)o2)cc1` (centres undefined), the activity change, negative = inhibition was 6.94%.
On to `COc1cn(CC(=O)Nc2cccc(C)c2C)c(CN2CCCCC2)cc1=O`, for which the activity change, negative = inhibition is -18.9%.
As for `Cc1c(NC(=S)NCc2ccc(F)cc2)cccc1[N+](=O)[O-]`, the figure is -31.5% (active); as for `Cc1ccc(C(=O)NC(=S)Nc2ccc(N3CCOCC3)cc2)cc1`, -12.4%.
As for `Cc1ccc(C)c(S(=O)(=O)Nc2cc(C)on2)c1`, the figure is -1.84%; as for `CC(C)(C)NC(=O)NC(=O)COC(=O)Cc1c(F)cccc1Cl`, -21%.
On to `COc1ccccc1NC(=O)Nc1nc(CC(=O)Nc2ccccc2F)cs1`, for which the activity change, negative = inhibition was 2.24%.
Regarding `O=C(CSc1ncn[nH]1)Nc1ccnc2ccccc12`, the activity change, negative = inhibition is -18.5%.
For the compound `CCOC(=O)c1ccc(NC2=CC(c3ccc(OCC)cc3)N(c3ccc(C(=O)OCC)cc3)C2=O)cc1` (centres undefined), the activity change, negative = inhibition is -6.51%.
Take `Cc1nnc(NC(=O)CSc2nc3c([nH]c4ccccc43)c(=O)n2-c2cccc(Cl)c2)s1`: the activity change, negative = inhibition was -3.1%.
With `CCOC(=O)c1ccc(CSc2nnc3cc(C)c4ccccc4n23)cc1`, the activity change, negative = inhibition is 11.8%.
In the case of `COc1ccccc1CNS(=O)(=O)c1cc2c3c(c1)CCC(=O)N3CCC2` it was -53% (active).
With `CCOC(=O)[C@H]1[C@H]2COc3cc(OC)ccc3[C@@H]2N2C(=O)N(c3ccc(Br)cc3)C(=O)[C@@]12C`, the activity change, negative = inhibition is -55.7% (active).
As for `COc1ccccc1C(=O)NCCn1cc(SCc2ccccc2Cl)c2ccccc21`, the figure is -10.4%.
Regarding `COC(=O)c1ccc(Oc2nc(NC(C)C)nc(SC)n2)cc1`, the activity change, negative = inhibition was -9.38%.
As to `COc1ccccc1N1CCN(S(=O)(=O)CCNC(=O)COc2ccc(F)cc2)CC1`, the activity change, negative = inhibition is -4.69%.
Take `CCOC(=O)c1c(C)[nH]c(C)c1S(=O)(=O)N1CCCC(C(=O)NCc2ccccc2Cl)C1` (centres undefined): the activity change, negative = inhibition was -3.63%.
Consider `COc1ccccc1NC(=O)C1=C(C)Nc2nc(SCC(=O)c3ccc(C)cc3)nn2C1c1ccccc1C` (centres undefined), for which the activity change, negative = inhibition is 4.06%.
In the case of `Cc1c(C(=O)N2CC(C)OC(C)C2)sc2nc(-c3ccccc3)cn12` (centres undefined), the activity change, negative = inhibition was -32.4% (active).
In the case of `Cc1ccc(Nc2ccc3cc(S(=O)(=O)N4CCCCC4)ccc3n2)cc1F` it was -15.5%.
`CC(=O)N/N=C(\C)c1ccc(Br)cc1Br`: the activity change, negative = inhibition was 25.3%.
Take `COc1ccc(-c2nc3nc(C)cc(C)n3c2Nc2c(C)cccc2C)cc1`: the activity change, negative = inhibition was 4.35%.
Turning to `O=C1CSC2(C(=O)N(Cc3ccccc3)c3ccccc32)N1c1cccc(F)c1` (centres undefined), the activity change, negative = inhibition is -4.64%.
As to `COc1ccccc1C(=O)OCc1cc(=O)n2nc(-c3cccs3)sc2n1`, the activity change, negative = inhibition is -28%.
As for `Cc1cccc(CS(=O)(=O)c2ncc(Cl)c(C(=O)Nc3ccc(F)cc3)n2)c1`, the figure is -44.7% (active).
As to `O=C(COC(=O)c1ccco1)NCc1ccc(Cl)cc1`, the activity change, negative = inhibition was -43.8% (active).
As for `O=C(Nc1ccc(F)cc1F)c1cnn(-c2ccc(F)cc2)c1-n1cccc1`, the activity change, negative = inhibition is 1.78%.
For `CC(=O)c1cccc(NC(=S)N2CCCC2)c1`, the activity change, negative = inhibition was -8.06%.
With `COc1ccc(CNc2nc(-c3ccc(Cl)cc3)cc(C(F)(F)F)n2)cc1`, the activity change, negative = inhibition was -13.9%.
For the compound `Cc1nc2sc(C)c(C)n2c(=O)c1S(=O)(=O)NCCc1ccc(Cl)cc1`, the activity change, negative = inhibition was -2.78%.
For `CCCOc1ccc(-c2cccc(NS(=O)(=O)c3ccccc3)c2)nn1`, the activity change, negative = inhibition was -24.2%.
Turning to `CN(C)CCN(C(=O)C1=COCCO1)c1nc2ccc(Cl)cc2s1`, the activity change, negative = inhibition was -46.4% (active).
In the case of `COc1ccc(/C(O)=C2/C(=O)C(=O)N(CC3CCCO3)C2c2ccc(OC)c(OC)c2)cc1` (centres undefined), the activity change, negative = inhibition is -3.45%.
As for `Cc1cc(/C=C(/C#N)C(=O)Nc2ccc(Cl)cc2)c(C)n1-c1cccnc1`, the activity change, negative = inhibition is -14.3%.
As for `Cc1nnc(C)n1-c1ccc(C(=O)Nc2cccc(Br)c2)cc1`, the figure is -6.55%; as for `Cc1cc(Cl)c(S(=O)(=O)NCC2CCCO2)cc1OCC(N)=O` (centres undefined), -3.64%; as for `Cc1ccc(C)c(Cn2c(CCCNC(=O)C3CCCCC3)nc3ccccc32)c1`, -4.99%.
Take `Cc1ccc(C)c(N2CCN(C(=O)Cc3c(C(=O)O)c(C)cn3C)CC2)c1`: the activity change, negative = inhibition was 3.31%.
Regarding `COc1ccc(C2N=C(N)N=C(N)N2c2ccccc2)cc1OC` (centres undefined), the activity change, negative = inhibition was -44.6% (active).
As to `C/C=C/c1ccc(OCC(=O)OCC(=O)Nc2c(C)nn(-c3ccccc3)c2C)c(OC)c1`, the activity change, negative = inhibition is -92.1% (active).
Take `CCOC(=O)c1cnc2c(C)cc(C)cc2c1Nc1ccc(N2CCOCC2)cc1`: the activity change, negative = inhibition is 15.4%.
As for `COC(=O)c1sccc1NC(=O)c1ccc(Cl)cc1`, the activity change, negative = inhibition was 1.11%.
For the compound `CCOC(=O)c1cccc(NS(=O)(=O)c2cn(C)c(C)n2)c1`, the activity change, negative = inhibition was 0.648%.
As for `Cn1c(=O)n(Cc2c(F)cccc2Cl)c(=O)c2c1nc1n2CCN1c1ccc(F)cc1`, the activity change, negative = inhibition is -4.11%.
As to `CCCCCn1c(=O)[nH]c2cc(C(=O)Nc3cc(C)cc(C)c3)ccc2c1=O`, the activity change, negative = inhibition was -6.59%.
As to `Cc1ccc(C)c(CN2C(=O)c3ccccc3S(=O)c3ccc(C(=O)N4CCOCC4)cc32)c1` (centres undefined), the activity change, negative = inhibition is 1.36%.
Regarding `Cc1ccc2sc(NNC(=O)c3ccc4c(c3)OCCO4)nc2c1C`, the activity change, negative = inhibition was 23.4%.
For the compound `COC(=O)/C=C\C(=O)Nc1cccc([N+](=O)[O-])c1`, the activity change, negative = inhibition is 16.7%.
For the compound `COC(=O)c1nc(NC(=O)c2ccc(C(C)(C)C)cc2)n[nH]1`, the activity change, negative = inhibition is -14.1%.
In the case of `O=C(Nc1c(-c2ccc(F)cc2)nc2ccccn12)c1cccc(F)c1`, the activity change, negative = inhibition is -0.545%.
`C=CCn1c(=S)[nH]c2scc(-c3ccco3)c2c1=O`: the activity change, negative = inhibition is -62.9% (active).
As to `O=C(Nc1ccc(F)cc1F)c1ccc2c(=O)n3c(nc2c1)CCCCC3`, the activity change, negative = inhibition is 0.28%.
Turning to `COc1cc(OC)c(C(=O)NC2CC(C)(C)NC(C)(C)C2)cc1OC`, the activity change, negative = inhibition is -1.99%.
Regarding `Cn1ncc(N2CCN(S(=O)(=O)c3ccc(Br)cc3)CC2)c(Cl)c1=O`, the activity change, negative = inhibition is -30.4% (active).

These data come from PubChem BioAssay AID504652 (National Center for Advancing Translational Sciences (NCATS), 2011).
